# Test results from article PMC12820563, “FoxP3 forms a head-to-head dimer in vivo and stabilizes its multimerization on adjacent microsatellites”.
# Over roughly 16,000 sequences, “rpm ratio (pull-down/input)” has its median near 0.94; the highest 2% begin near 1.7. For the sample, the highest values were picked, then their nearest neighbours and some sequences at random.
# Molecular target: T1, MBP-FoxP1dN (Mus musculus, UniProt P58462 326-579)
# T1 sequence: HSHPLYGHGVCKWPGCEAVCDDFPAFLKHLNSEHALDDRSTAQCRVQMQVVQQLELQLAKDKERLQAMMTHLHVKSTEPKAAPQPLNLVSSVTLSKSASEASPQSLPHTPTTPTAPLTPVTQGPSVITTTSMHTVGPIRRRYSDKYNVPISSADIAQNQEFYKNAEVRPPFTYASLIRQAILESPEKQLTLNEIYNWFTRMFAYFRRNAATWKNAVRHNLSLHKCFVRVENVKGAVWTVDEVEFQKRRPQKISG
# Assay: PD-seq (MBP pull-down with sequencing); 20 mM Tris-HCl pH 7.5, 100 mM NaCl, 1.5 mM MgCl2, 0.4 uM protein, 0.1 uM dsDNA library, 30 min, room temperature, amylose pull-down; high values mean tight binding
# Details: protein: recombinant; tags: His6-MBP; chain copies: 2; dsDNA, one strand shown
# Procedure, shortened: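 Binding is the reads-per-million enrichment of pull-down relative to input, pooled across replicates. For this, 0.4 µM His6-MBP-tagged mouse FoxP3 or FoxP1 fragment lacking the N-terminus, made in E. coli, was incubated with 0.1 µM Klenow-filled double-stranded degenerate DNA library for 30 min at room temperature in Tris pH 7.5 buffer with NaCl and MgCl2. Complexes bound to amylose resin were washed three times before proteinase K released the DNA for PCR barcoding and Illumina sequencing.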
row,Sequence,binding signal
1,GATGATTGTTCTCCCAGCTGATGAATTGAGGTCTTCGAGTAAACAAATTTTCCTAATCTTTCTGTTCAAGCGCCATCTAC,0.786 RPM ratio (pull-down/input)
2,GATGATTGTTCTCCCAGCTGATGAATTCTTTAGGTCGAGTAAACAAATTTTCCTAATCTTTCTGTTCAAGCGCCATCTAC,0.821 RPM ratio (pull-down/input)
3,GATGATTGTTCTCCCAGCTGATGAATTAAAATATTCGAGTAAACAAATTTTCCTAATCTTTCTGTTCAAGCGCCATCTAC,1.1 RPM ratio (pull-down/input)
4,GATGATTGTTCTCCCAGCTGATGAATTTTGTATATCGAGTAAACAAATTTTCCTAATCTTTCTGTTCAAGCGCCATCTAC,2.33 RPM ratio (pull-down/input)
5,GATGATTGTTCTCCCAGCTGATGAATTGTGCCTATCGAGTAAACAAATTTTCCTAATCTTTCTGTTCAAGCGCCATCTAC,1.09 RPM ratio (pull-down/input)
6,GATGATTGTTCTCCCAGCTGATGAATTTCTTATTTCGAGTAAACAAATTTTCCTAATCTTTCTGTTCAAGCGCCATCTAC,1.07 RPM ratio (pull-down/input)
7,GATGATTGTTCTCCCAGCTGATGAATTATGATATTCGAGTAAACAAATTTTCCTAATCTTTCTGTTCAAGCGCCATCTAC,1.24 RPM ratio (pull-down/input)
8,GATGATTGTTCTCCCAGCTGATGAATTGTTGGTATCGAGTAAACAAATTTTCCTAATCTTTCTGTTCAAGCGCCATCTAC,1.92 RPM ratio (pull-down/input)
9,GATGATTGTTCTCCCAGCTGATGAATTCTATTGATCGAGTAAACAAATTTTCCTAATCTTTCTGTTCAAGCGCCATCTAC,2.09 RPM ratio (pull-down/input)
10,GATGATTGTTCTCCCAGCTGATGAATTGAGTGACTCGAGTAAACAAATTTTCCTAATCTTTCTGTTCAAGCGCCATCTAC,0.833 RPM ratio (pull-down/input)
11,GATGATTGTTCTCCCAGCTGATGAATTCTTGTTTTCGAGTAAACAAATTTTCCTAATCTTTCTGTTCAAGCGCCATCTAC,2.77 RPM ratio (pull-down/input)
12,GATGATTGTTCTCCCAGCTGATGAATTTGCAATATCGAGTAAACAAATTTTCCTAATCTTTCTGTTCAAGCGCCATCTAC,1.34 RPM ratio (pull-down/input)
13,GATGATTGTTCTCCCAGCTGATGAATTACCAATCTCGAGTAAACAAATTTTCCTAATCTTTCTGTTCAAGCGCCATCTAC,0.961 RPM ratio (pull-down/input)
14,GATGATTGTTCTCCCAGCTGATGAATTATTAGTATCGAGTAAACAAATTTTCCTAATCTTTCTGTTCAAGCGCCATCTAC,1.46 RPM ratio (pull-down/input)
15,GATGATTGTTCTCCCAGCTGATGAATTTTTGTTTTCGAGTAAACAAATTTTCCTAATCTTTCTGTTCAAGCGCCATCTAC,2.71 RPM ratio (pull-down/input)
16,GATGATTGTTCTCCCAGCTGATGAATTTGGTTGTTCGAGTAAACAAATTTTCCTAATCTTTCTGTTCAAGCGCCATCTAC,1.29 RPM ratio (pull-down/input)
17,GATGATTGTTCTCCCAGCTGATGAATTAAAACGATCGAGTAAACAAATTTTCCTAATCTTTCTGTTCAAGCGCCATCTAC,0.959 RPM ratio (pull-down/input)
18,GATGATTGTTCTCCCAGCTGATGAATTATGTTATTCGAGTAAACAAATTTTCCTAATCTTTCTGTTCAAGCGCCATCTAC,2.18 RPM ratio (pull-down/input)
19,GATGATTGTTCTCCCAGCTGATGAATTTCCAATGTCGAGTAAACAAATTTTCCTAATCTTTCTGTTCAAGCGCCATCTAC,0.862 RPM ratio (pull-down/input)
20,GATGATTGTTCTCCCAGCTGATGAATTTTTGTAATCGAGTAAACAAATTTTCCTAATCTTTCTGTTCAAGCGCCATCTAC,1.78 RPM ratio (pull-down/input)
21,GATGATTGTTCTCCCAGCTGATGAATTCTTTGTCTCGAGTAAACAAATTTTCCTAATCTTTCTGTTCAAGCGCCATCTAC,0.931 RPM ratio (pull-down/input)
22,GATGATTGTTCTCCCAGCTGATGAATTCTTATTGTCGAGTAAACAAATTTTCCTAATCTTTCTGTTCAAGCGCCATCTAC,2.49 RPM ratio (pull-down/input)
